“And” between values parts separate entries of the source, which are not always exact repeats. Equal entries are not always repeated. The source made the active and inactive calls.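 The calls were made as follows, unless noted: active = compounds whose cell count with miR-34 switched on is under 0.7 times the count with it off; inactive = the rest.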
How the values were obtained:
[1] = sensitizers of A549 cells to miR-34 induction, primary screen, imaging, A549 dox-inducible miR-34, nuclei and caspase counts (AID 1347080); conditions: A549 miR-34 inducible, Hoechst nuclei count, 48 h; also: test concentration not given here
[2] = survival rescue of mitochondrial mutant cells in low glucose, primary screen, MELAS cybrids, Rieske KO mouse fibroblasts, CellTiter-Glo (AID 1508586;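 active = mean z-score across replicates of 1.96 or higher in either the MELAS or the Rieske mutant cell line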;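 also: test concentration not given here; z relative to plate mean and SD of compound and empty wells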)
[3] = viability rescue of complex I mutant cybrids, primary screen, cell-based, galactose medium, ATP luminescence (AID 1645843;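 active = z-score of at least 1.8 in each of two replicates, scored against plate mean and spread of sample wells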;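 also: positive z means more ATP and so rescue of galactose-driven cybrid death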); conditions: complex I mutant cybrid cells, 72 h, stronger effect = higher value
[4] = stronger effect = lower value, cell number ratio, induced over uninduced
[5] = measured here: relative caspase fold change +Dox/-Dox
[6] = measured here: total cells with miR-34 induction, stronger effect = lower value
[7] = measured here: total cells without miR-34 induction
[8] = MELAS cybrid survival, CellTiter-Glo 48 h, stronger effect = higher value
[9] = Rieske KO mouse fibroblast survival, CellTiter-Glo 72 h

Row | Compound | fold change [1, 4] | fold change [1, 5] | cell count [1, 6] | cell count [1, 7] | z-score [2, 8] | z-score [2, 9] | z-score [3]
1 | OCCCc1cn(C2CCN(c3nn4cnnc4c4ccccc34)CC2)nn1 | 0.902 (inactive) | 1.35 | 8970 | 9940 | 0.105 (inactive) | -0.51 | -0.54 (inactive)
2 | Cc1cc(C)nc(-c2cnn(CC(=O)Nc3cc(C)nn3-c3ccccn3)c2)n1 | 0.882 (inactive) | 1.32 | 5870 | 6650 | -0.672 (inactive) | -0.181 | -0.415 (inactive)
3 | Cc1nc2ccc(-c3ncnc4sccc34)cc2c(=O)[nH]1 | 0.886 (inactive) | 1.29 | 9390 | 10600 | 0.107 (inactive) | 0.235 | -0.465 (inactive)
4 | CCn1cnc(NC(=O)N(C)Cc2cccc3ncccc23)n1 | 0.944 (inactive) | 1.82 | 9300 | 9840 | -0.163 (inactive) | -0.316 | -0.465 (inactive)
5 | NC(N)=NCC(=O)O | 0.926 (inactive) | 0.467 | 8690 | 9380 | 0.863 (inactive) | 0.0822 | 0.15 (inactive)
6 | Nc1nc2cc(C(=O)N3CCN(C(=O)c4ccco4)CC3)ccc2s1 | 0.879 (inactive) | 1.74 | 8870 | 10100 | -0.277 (inactive) | -0.24 | -0.565 (inactive)
7 | Cc1ccc2c(-c3ncnc4scc(C)c34)cccc2n1 | 0.882 (inactive) | 1.37 | 6650 | 7540 | -0.275 (inactive) | -0.173 | 2.45 (inactive)
8 | COc1nc2ccccc2cc1-c1nnc2ccccn12 | 0.94 (inactive) | 1.24 | 7160 | 7610 | -0.729 (inactive) | -1.23 | -0.505 (inactive)
9 | O=C(NCc1ccccn1)c1ccc(Oc2ccccc2)cc1 | 0.933 (inactive) | 0.296 | 8650 | 9270 | 0.509 (inactive) | -0.417 | 0.08 (inactive)
10 | O=C(O)c1cc(Br)ccc1NS(=O)(=O)c1ccc(Cl)cc1 | 0.854 (inactive) | 0.75 | 8540 | 10000 | -0.163 (inactive) | -0.343 | 0.495 (inactive)
11 | Cc1nc(NC(=O)NCc2cccc(C(F)(F)F)c2)nn1C | 0.922 (inactive) | 1.12 | 9110 | 9880 | 0.0413 (inactive) | 1.4 | 0.45 (inactive)
12 | NC(=O)NC(Cc1ccccc1)C(=O)O (configuration not stated) | 0.889 (inactive) | 0.725 | 8700 | 9790 | -0.32 (inactive) | -0.255 | 0.66 (inactive)
13 | COc1ccccc1Cn1ncc2[nH]c(-c3ccccc3OC)nc21 | 0.835 (inactive) | 1.7 | 7580 | 9090 | -0.341 (inactive) | -0.0244 | 2.62 (active)
14 | CN(C)Cc1cn(CC2CCN(C(=O)c3ccc4c(c3)OCO4)CC2)nn1 | 0.896 (inactive) | 1.18 | 9300 | 10400 | -0.121 (inactive) | -0.477 | -0.48 (inactive)
15 | Cc1nc(-c2ccnc(N)n2)cn1Cc1c(Cl)cccc1Cl | 0.853 (inactive) | 0.94 | 7950 | 9330 | -0.789 (inactive) | 0.727 | -0.225 (inactive)
16 | O=C(O)Cc1cc(=O)[nH]c(=O)[nH]1 | 0.898 (inactive) | 0.239 | 8760 | 9760 | 0.622 (inactive) | -0.242 | -0.13 (inactive)
17 | CC(O)c1cn(C2CCN(c3ncnc4nc[nH]c34)CC2)nn1 (configuration not stated) | 0.902 (inactive) | 1.71 | 9250 | 10300 | 0.294 (inactive) | -0.198 | -0.55 (inactive)
18 | CC(C)n1cc(-c2cc(C(=O)N(C)Cc3cccnc3)c3cc(F)ccc3n2)cn1 | 0.861 (inactive) | 1.63 | 9060 | 10500 | -0.238 (inactive) | 0.816 | -0.535 (inactive)
19 | CN=C(NC)NCc1ccccc1 | 0.917 (inactive) | 0.571 | 9010 | 9830 | 0.186 (inactive) | -0.223 | 0.38 (inactive)
20 | Cc1csc2ncnc(-c3cccc4cccnc34)c12 | 0.931 (inactive) | 0.756 | 8530 | 9170 | -0.57 (inactive) | -0.471 | -0.505 (inactive)
21 | CNC(=O)c1cc(Oc2ccc3nc(Nc4ccc(Cl)c(C(F)(F)F)c4)[nH]c3c2)ccn1 | 0.938 (inactive) | 0.861 | 2770 | 2950 | 1.25 (inactive) | -0.647 | -2.66 (inactive)
22 | CS(=O)(=O)c1ccc(C(=N)N)cc1 | 0.887 (inactive) | 0.391 | 8670 | 9770 | 0.807 (inactive) | -0.298 | 0.2 (inactive)
23 | Cc1cc(NC(=O)Cn2cc(-c3cccc4cccnc34)cn2)n(C)n1 | 0.876 (inactive) | 0.926 | 8830 | 10100 | -0.478 (inactive) | -0.249 | -0.585 (inactive)

Row | Compound | fold change [1, 4] | fold change [1, 5] | cell count [1, 6] | cell count [1, 7] | z-score [2, 8] | z-score [2, 9] | z-score [3]
24 | O=C(O)CNC(=O)Cc1c[nH]c2ccccc12 | 0.855 (inactive) | 0.234 | 8420 | 9850 | -0.685 (inactive) | -0.0302 | -0.545 (inactive)
25 | O=C(c1ccnc(Cl)c1)N1CCc2[nH]nc(C3CCC3)c2C1 | 0.923 (inactive) | 0.638 | 9170 | 9930 | -0.36 (inactive) | 0.475 | -0.4 (inactive)
26 | O=C(O)CCCc1nc(-c2cccc([N+](=O)[O-])c2)no1 | 0.855 (inactive) | 0.356 | 7990 | 9350 | 1.15 (inactive) | -0.0224 | 0.71 (inactive)
27 | O=C1NCC(=O)N2CCCC12 (configuration not stated) | 0.892 (inactive) | 0.892 | 8240 | 9240 | -0.237 (inactive) | -0.595 | 0.315 (inactive)
28 | COc1cc(N=C(N)N=C(N)N)cc(OC)c1 | 0.901 (inactive) | 0.269 | 8210 | 9120 | 0.825 (inactive) | -0.341 | 0.61 (inactive)
29 | O=C(O)c1ccc(-c2cc(Cl)ccc2Cl)o1 | 0.874 (inactive) | 0.439 | 8600 | 9840 | -0.277 (inactive) | 0.0393 | 0.44 (inactive)
30 | O=C(Cc1noc2ccccc12)NCCOc1cccnc1 | 0.924 (inactive) | 1.95 | 9890 | 10700 | -0.132 (inactive) | -0.425 | -0.56 (inactive)
31 | Cc1ccc(S(=O)(=O)NCCCOC(=O)Nc2ccncc2)cc1 | 0.881 (inactive) | 0.547 | 7920 | 8990 | 0.675 (inactive) | -0.0111 | -0.675 (inactive)
32 | CC(Nc1nc(N)nc2[nH]ncc12)c1ccc(Cl)cc1 (configuration not stated) | 0.895 (inactive) | 1.28 | 7110 | 7940 | -0.461 (inactive) | -0.503 | -0.575 (inactive)
33 | O=C(c1cccc(=O)[nH]1)N(Cc1cccnc1)Cc1ccc2c(c1)OCO2 | 0.964 (inactive) | 1.96 | 9470 | 9830 | -0.318 (inactive) | 0.234 | -0.17 (inactive)
34 | Cc1ccc2nc(C3CCCN3c3ncc(C)c(-c4cnn(C)c4)n3)[nH]c2c1 (configuration not stated) | 0.91 (inactive) | 1.37 | 7980 | 8770 | -0.0346 (inactive) | 0.328 | -0.325 (inactive)
35 | Nc1nc2ccccc2c(=O)[nH]1 | 0.901 (inactive) | 0.247 | 8880 | 9860 | 0.855 (inactive) | -0.798 | 0.65 (inactive)
36 | CC(C)(C)c1cn(C2CCN(C(=O)c3cnc4ccccc4n3)CC2)nn1 | 0.867 (inactive) | 1.26 | 7870 | 9080 | 0.15 (inactive) | -0.382 | -0.44 (inactive)
37 | COc1ccc2c(C(=O)N(C)C3CCN(C)C3)cc(-c3cnn(C)c3)nc2c1 (configuration not stated) | 0.88 (inactive) | 1.02 | 8530 | 9700 | -0.325 (inactive) | -0.194 | -0.495 (inactive)
38 | O=S(=O)(O)CCCSc1nc2ccccc2s1 | 0.906 (inactive) | 0.489 | 8800 | 9700 | -0.268 (inactive) | -0.142 | 0.7 (inactive)
39 | CC(C)(O)c1ccccc1CCC(SCC1(CC(=O)O)CC1)c1cccc(C=Cc2ccc3ccc(Cl)cc3n2)c1 (configuration not stated) | 0.925 (inactive) and 0.834 (inactive) | 1.67 and 2.27 | 8950 and 7950 | 9680 and 9540 | -0.195 (inactive) | -0.136 | 0.25 (inactive)
40 | Cc1c(Br)c(=O)oc2c(Br)c(O)ccc12 | 0.86 (inactive) | 0.806 | 8490 | 9870 | 0.723 (inactive) | -0.168 | -0.145 (inactive)
41 | CNC1CCC(c2ccc(Cl)c(Cl)c2)c2ccccc21 (configuration not stated) | 0.897 (inactive) and 0.972 (inactive) | 1.54 and 0.385 | 3400 and 7100 | 3800 and 7300 | -0.116 (inactive) | -0.231 | -1.88 (inactive)
42 | CC(C)n1cc(-c2cc(C(=O)N(C)Cc3ccncc3)c3ccc(F)cc3n2)cn1 | 0.897 (inactive) | 1.79 | 8810 | 9830 | -0.679 (inactive) | 0.655 | -0.46 (inactive)
43 | COc1cc2c(cc1-c1nnc3ccccn13)OCO2 | 0.908 (inactive) | 2.79 | 8030 | 8840 | 0.597 (inactive) | -0.284 | -0.465 (inactive)
44 | OB(O)c1ccccc1 | 0.876 (inactive) | 0.386 | 7850 | 8950 | -0.818 (inactive) | 0.216 | 0.615 (inactive)
45 | CN1CCC(CN(C)Cc2ccc(-c3nc(-c4cccnc4)cc(=O)[nH]3)cc2)CC1 | 0.831 (inactive) | 1.62 | 8360 | 10100 | 0.139 (inactive) | 0.0765 | -0.51 (inactive)
46 | CC(c1ncncc1F)[C@](O)(Cn1cncn1)c1ccc(F)cc1F (some centres not stated) | 0.956 (inactive) and 0.928 (inactive) | 2.43 and 0.867 | 9660 and 8390 | 10100 and 9030 | -0.404 (inactive) | 0.698 | 0.71 (inactive)

Reference: PubChem BioAssay
